# Data: the supplement of paper PMC8728848
# Many of the other results were omitted from the sample, so the strongest signals are more common in it than they were.
# B1: Epa1-NP (Candida glabrata), Q6VBJ0 (protein)
# chain: MILNPALFLNKCVCIYTTLILLLLTNGGYATSSNDISLASKDPTTFPLGCSPDITTPKKGLSMELYSYDFRKKGSYPCWDAAYLDPNYPRTGYKSHRLLAKVDGVTGNINFYYHATKGCTPQLGHLPASYNYPKPLTMTNFTMLLYGYFRPKVTGFHTFTISADDLLFVNFGAGNAFDCCRRDSSADHFGNYQAYAIWGSKTAKDELTVHLDAGVYYPIRLFYNNREYDGALSFTFKTESNENTVSDFSEYFFSLDDTEEGCPGLISYDSSCASVKTSKIIGIDYHTETPNENLVPITKTIYHLGIPCTGTTTTPLCGSGFYDPLANKCVTINTSSTSSVTKTTSHTTSKEVSFHSSISSQKTLIPKSIPSPYGPIKSQSIPTEMETSSEISSSEYAFSDVISTPSHSPYTKKHSSLNSSSYTSTVIHSLTSYSISQGIFSTSLSEQNITSKSSTDKFSTATSMSNNITQSSIIISQFSTNNENYTTTSMHTSSDKISTETLNNSISTTTSILFSNSSTILKNNTTIISSDKDTHYHPVNPTIVCSTNKTEIICASITQPSISNSNNHWSSSVLKFNSTTVRSTLPSSAGSNETSINVPFSSSTESNTSTSSTSTSNSKMVRSTLPSSAGSNETSISVPFSSSTESNTSTSSTSTSNSKMVRSTLPSSAGSNETSINVPFSSSTESNTSTSSTSTSNSKTVRSTPFSSAGIIMTSLSQRNNKSASSYASSNSKCYNTADSCRKVHSTPSYLLTSSYTSEGVDYDCSLVSTKLKINDTNCVNNKHTTKSCLKTSVTTTIPTLEIKTARKSSSNTIGLHSYPTSSPNKSISSAPIIGYISSFKTIKTASPSYQTSDLTTITTITSLNNPGSTAVENTHESNDKSRKTSSNDISSKHSVIKETKDAVESSNKSHQTNTLKCSSIIIASSSHNSYESLGGTTLTLTLSKVYSPQNNDTLPFLEISEVNPSRTVLPESSKMMQYLTSTEERNKTARNTIATNIVSISTFHFEGEGNAIRMGYTQLLLMLIGIIVMNIGT
# Experiments:
# Assay in all cases: glycan array binding signal (z-score within array); higher = stronger binding
# Details in all cases: glycan notation: IUPAC condensed, linker removed
# [1] = biological target: Fuc(a1-2)Gal(b1-3)GlcNAc(b1-3)Gal(b1-4)Glc
# In short: (§1)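 The Consortium for Functional Glycomics database supplied 3228 glycan arrays, of which those lacking an available protein sequence were dropped. The binding signal, a within-array Z-score, was averaged across arrays of the same protein sequence and across linkers. Negative scores can be read as non-binding.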
# [2] = biological target: Fuc(a1-2)Gal(b1-4)GlcNAc(b1-3)Gal(b1-4)GlcNAc(b1-2)Man(a1-3)[Fuc(a1-2)Gal(b1-4)GlcNAc(b1-3)Gal(b1-4)GlcNAc(b1-2)Man(a1-6)]Man(b1-4)GlcNAc(b1-4)GlcNAc
# In short: as §1
# [3] = biological target: Fuc(a1-2)Gal3S(b1-4)GlcNAc
# In short: as §1
# Fuc(a1-2)GlcNAc = biological target: Fuc(a1-2)GlcNAc
# In short: as §1
# [4] = biological target: Fuc(a1-2)[Gal(a1-3)]Gal(b1-4)GlcNAc(b1-3)GalNAc
# In short: as §1
# [5] = biological target: Fuc(a1-2)[Gal(a1-3)]Gal(b1-4)GlcNAc(b1-3)[Fuc(a1-2)[Gal(a1-3)]Gal(b1-4)GlcNAc(b1-6)]GalNAc
# In short: as §1
# [6] = biological target: Fuc(a1-2)[GalNAc(a1-3)]Gal(b1-3)GlcNAc(b1-6)GalNAc
# In short: as §1
# [7] = biological target: Fuc(a1-2)[GalNAc(a1-3)]Gal(b1-4)[Fuc(a1-3)]GlcNAc
# In short: as §1
# [8] = biological target: Fuc(a1-2)[GalNAc(b1-3)]Gal
# In short: as §1
# [9] = biological target: Fuc(a1-3)[Gal3S(b1-4)]GlcNAc
# In short: as §1
# [10] = biological target: Fuc(a1-3)[GalNAc(b1-4)]GlcNAc
# In short: as §1
# [11] = biological target: Gal(a1-3)Gal(b1-4)[Fuc(a1-3)]GlcNAc(b1-2)Man(a1-3)[Gal(a1-3)Gal(b1-4)[Fuc(a1-3)]GlcNAc(b1-2)Man(a1-6)]Man(b1-4)GlcNAc(b1-4)GlcNAc
# In short: as §1
# Gal(a1-4)Gal(b1-4)Gal = biological target: Gal(a1-4)Gal(b1-4)Gal
# In short: as §1
# Gal(b1-2)Gal = biological target: Gal(b1-2)Gal
# In short: as §1
# Gal(b1-3)Gal = biological target: Gal(b1-3)Gal
# In short: as §1
# Gal(b1-3)Gal(b1-4)GlcNAc = biological target: Gal(b1-3)Gal(b1-4)GlcNAc
# In short: as §1
# Gal(b1-3)GalNAc = biological target: Gal(b1-3)GalNAc
# In short: as §1
# Gal(b1-3)GalNAc(b1-3)Gal = biological target: Gal(b1-3)GalNAc(b1-3)Gal
# In short: as §1
# [12] = biological target: Gal(b1-3)GalNAc(b1-3)Gal(b1-4)Glc
# In short: as §1
# [13] = biological target: Gal(b1-3)GalNAc(b1-4)Gal(b1-4)Glc
# In short: as §1
# [14] = biological target: Gal(b1-3)GalNAc(b1-4)[Neu5Ac(a2-3)]Gal(b1-4)Glc
# In short: as §1
# [15] = biological target: Gal(b1-3)[Neu5Ac(a2-6)]GalNAc
# In short: as §1
# [16] = biological target: Gal(b1-4)GlcNAc(b1-2)Man(a1-6)[Man(a1-3)]Man(b1-4)GlcNAc(b1-4)GlcNAc
# In short: as §1
# [17] = biological target: Gal(b1-4)GlcNAc(b1-3)Gal(b1-4)GlcNAc(b1-2)[Gal(b1-4)GlcNAc(b1-3)Gal(b1-4)GlcNAc(b1-6)]Man(a1-6)[Gal(b1-4)GlcNAc(b1-3)Gal(b1-4)GlcNAc(b1-2)Man(a1-3)]Man(b1-4)GlcNAc(b1-4)GlcNAc
# In short: as §1
# [18] = biological target: Gal(b1-4)GlcNAc(b1-3)Gal(b1-4)GlcNAc(b1-2)[Gal(b1-4)GlcNAc(b1-3)Gal(b1-4)GlcNAc(b1-6)]Man(a1-6)[Gal(b1-4)GlcNAc(b1-3)Gal(b1-4)GlcNAc(b1-2)Man(a1-3)]Man(b1-4)GlcNAc(b1-4)[Fuc(a1-6)]GlcNAc
# In short: as §1
# [19] = biological target: Gal(b1-4)GlcNAc(b1-3)Gal(b1-4)GlcNAc(b1-3)Gal(b1-4)GlcNAc(b1-2)[Gal(b1-4)GlcNAc(b1-3)Gal(b1-4)GlcNAc(b1-3)Gal(b1-4)GlcNAc(b1-6)]Man(a1-6)[Gal(b1-4)GlcNAc(b1-3)Gal(b1-4)GlcNAc(b1-3)Gal(b1-4)GlcNAc(b1-2)Man(a1-3)]Man(b1-4)GlcNAc(b1-4)[Fuc(a1-6)]GlcNAc
# In short: as §1
# [20] = biological target: Gal(b1-4)GlcNAc(b1-3)Gal(b1-4)GlcNAc(b1-3)Gal(b1-4)GlcNAc(b1-3)Gal(b1-4)GlcNAc(b1-3)Gal(b1-4)GlcNAc(b1-3)Gal(b1-4)GlcNAc(b1-2)Man(a1-3)[Gal(b1-4)GlcNAc(b1-3)Gal(b1-4)GlcNAc(b1-3)Gal(b1-4)GlcNAc(b1-3)Gal(b1-4)GlcNAc(b1-3)Gal(b1-4)GlcNAc(b1-3)Gal(b1-4)GlcNAc(b1-2)Man(a1-6)]Man(b1-4)GlcNAc(b1-4)GlcNAc
# In short: as §1
# [21] = biological target: Gal(b1-4)GlcNAc(b1-6)Gal(b1-4)GlcNAc
# In short: as §1
# [22] = biological target: Gal(b1-4)GlcNAc(b1-6)[Gal(b1-3)]GalNAc
# In short: as §1
# [23] = biological target: Gal(b1-4)GlcNAc(b1-6)[Gal(b1-3)]GlcNAc
# In short: as §1
binder,measurement,setting,value
B1,glycan array binding signal (z-score),[1],-0.296
same,glycan array binding signal (z-score),[2],-0.277
same,glycan array binding signal (z-score),[3],-0.26
same,glycan array binding signal (z-score),Fuc(a1-2)GlcNAc,-0.542
same,glycan array binding signal (z-score),[4],-0.269
same,glycan array binding signal (z-score),[5],-0.281
same,glycan array binding signal (z-score),[6],-0.291
same,glycan array binding signal (z-score),[7],-0.283
same,glycan array binding signal (z-score),[8],-0.272
same,glycan array binding signal (z-score),[9],-0.341
same,glycan array binding signal (z-score),[10],-0.265
same,glycan array binding signal (z-score),[11],-0.174
same,glycan array binding signal (z-score),Gal(a1-4)Gal(b1-4)Gal,0.374
same,glycan array binding signal (z-score),Gal(b1-2)Gal,0.199
same,glycan array binding signal (z-score),Gal(b1-3)Gal,2.9
same,glycan array binding signal (z-score),Gal(b1-3)Gal(b1-4)GlcNAc,5
same,glycan array binding signal (z-score),Gal(b1-3)GalNAc,2.56
same,glycan array binding signal (z-score),Gal(b1-3)GalNAc(b1-3)Gal,2.91
same,glycan array binding signal (z-score),[12],1.31
same,glycan array binding signal (z-score),[13],8.65
same,glycan array binding signal (z-score),[14],2.27
same,glycan array binding signal (z-score),[15],5.06
same,glycan array binding signal (z-score),[16],-0.225
same,glycan array binding signal (z-score),[17],1.54
same,glycan array binding signal (z-score),[18],2.48
same,glycan array binding signal (z-score),[19],2.81
same,glycan array binding signal (z-score),[20],1.3
same,glycan array binding signal (z-score),[21],2.34
same,glycan array binding signal (z-score),[22],2.73
same,glycan array binding signal (z-score),[23],2.48
